Source: PubChem BioAssay (Tox21)
Records with an inconclusive call do not appear. Active and inactive are the calls of the source. Unless noted, calls come from the whole dose curve; as a rule, active = well fitted curve in the direction sought with a large enough effect in the repeat runs; inconclusive = weak or mixed curves; inactive = no such curve, though single readings can be large; an effect the other way counts as inactive or inconclusive.

Legend:
[1] = qHTS assay for small molecules that induce genotoxicity in human embryonic kidney cells expressing luciferase-tagged ATAD5 (AID 651632); note: nearly all actives have a fitted effect of over 15% in size
How it was run: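 DMSO vehicle served as the control. HEK293T reporter cells, 16 hr at 37C, then 30 min Amplite at room temperature; ATAD5 induction is measured as luciferase activity.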

[2] = qHTS assay for small molecule agonists of the p53 signaling pathway - cell viability (AID 651633; calls by dose curve; note: nearly all actives have a fitted effect of over 30% in size; note: potency is the fitted concentration of half-maximal effect;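 for activity change, negative = cytotoxicity: p53RE-bla HCT reporter cells with a stable beta-lactamase p53 reporter; series mostly up to about 83 µM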)
How it was run: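 p53RE-bla cells were treated with compound for 16 hours at 37 C. Cytotoxicity was then measured as CellTiter-Glo luminescence after 30 min at room temperature.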

[3] = qHTS assay for small molecules that induce genotoxicity in human embryonic kidney cells expressing luciferase-tagged ATAD5 - cell viability (AID 651634; calls by dose curve; note: nearly all actives have a fitted effect of over 25% in size)
How it was run: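 Here HEK293T cells with the ATAD5 luciferase reporter are incubated with test compounds for 15.5 hr, and cytotoxicity is then gauged by measuring protease activity in live cells using fluorescence.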

[4] = qHTS assay for small molecule disruptors of the mitochondrial membrane potential - cell viability (AID 720634; calls by dose curve;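 note: human HepG2 liver cancer cells; series mostly up to about 83 µM; nearly all actives have a fitted effect of over 20% in size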)
How it was run: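 Viability of HepG2 cells is scored from ATP content by luminescence; cells are exposed to compound for 1 hr at 37 C and 5% CO2, then dosed with m-MPI dye before the CellTiter-Glo reagent.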

[5] = qHTS assay for small molecule disruptors of the mitochondrial membrane potential (AID 720635); note: potency is the fitted concentration of half-maximal effect
How it was run: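 HepG2 cells exposed to compound 1 hr at 37C, then Mito-MPS dye 30 min. Ratio read of aggregate (540/590 nm) versus monomer (490/535 nm) fluorescence.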

[6] = qHTS assay to test for compound auto fluorescence at 590 nm (red) in HepG2 cells (AID 720674)
How it was run: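 Seeding: 2,000 HepG2 cells/well, MEM/10% FBS, overnight 37 C. Dosing: compound vs DMSO. Incubation: 1 hr, 37 C, 5% CO2. Read: fluorescence 540 ex/590 em, Rose Bengal sodium as red reference.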

[7] = qHTS assay to test for compound auto fluorescence at 535 nm (green) in HepG2 cells (AID 720675)
[8] = qHTS assay to test for compound auto fluorescence at 535 nm (green) in HEK293 cells (AID 720680)
[9] = qHTS assay to test for compound auto fluorescence at 460 nm (blue) in HEK293 cell free culture (AID 720681)
How it was run: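 Compounds were added to cell-free DMEM with 10% FBS and fluorescence read directly. The blue channel used 405 nm excitation and 460 nm emission, with triamterene as the reference fluorophore.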

[10] = qHTS assay to test for compound auto fluorescence at 535 nm (green) in HEK293 cell free culture (AID 720682)
How it was run: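 Intrinsic compound fluorescence is measured in culture medium containing 10% FBS, with excitation at 485 nm and detection at 535 nm, referenced to fluorescein.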

[11] = qHTS assay to test for compound auto fluorescence at 590 nm (red) in HEK293 cell free culture (AID 720683)
How it was run: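 Cell-free wells of DMEM with 10% FBS received compound, and intrinsic fluorescence was read at excitation/emission 540/590 nm. Values expressed as equivalence to Rose Bengal sodium.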

[12] = qHTS assay to test for compound auto fluorescence at 590 nm (red) in HepG2 cell free culture (AID 720684)
How it was run: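 Rose Bengal sodium served as the reference for red signal. Test compounds were dispensed into serum-containing MEM (10% FBS) without cells, and plates were read at 540/590 nm.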

[13] = qHTS assay to test for compound auto fluorescence at 460 nm (blue) in HepG2 cell free culture (AID 720685)
How it was run: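 Cell-free plates of MEM plus 10% FBS received 23 nL compound or DMSO vehicle; blue-channel (405/460 nm) intensity scored against triamterene as reference fluorophore.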

[14] = qHTS assay to test for compound auto fluorescence at 535 nm (green) in HepG2 cell free culture (AID 720686)
[15] = target: Glucocorticoid receptor (Homo sapiens) (UniProt P04150); assay: qHTS assay to identify small molecule agonists of the glucocorticoid receptor (GR) signaling pathway (AID 720691; active = well fitted activation curve with a large enough effect in the signal ratio in the repeat runs, not every such curve was filed as active; the % refers to the signal ratio; note: potency is the fitted concentration of half-maximal effect)
Sequence of Glucocorticoid receptor (Homo sapiens) (P04150 whole entry, looked up): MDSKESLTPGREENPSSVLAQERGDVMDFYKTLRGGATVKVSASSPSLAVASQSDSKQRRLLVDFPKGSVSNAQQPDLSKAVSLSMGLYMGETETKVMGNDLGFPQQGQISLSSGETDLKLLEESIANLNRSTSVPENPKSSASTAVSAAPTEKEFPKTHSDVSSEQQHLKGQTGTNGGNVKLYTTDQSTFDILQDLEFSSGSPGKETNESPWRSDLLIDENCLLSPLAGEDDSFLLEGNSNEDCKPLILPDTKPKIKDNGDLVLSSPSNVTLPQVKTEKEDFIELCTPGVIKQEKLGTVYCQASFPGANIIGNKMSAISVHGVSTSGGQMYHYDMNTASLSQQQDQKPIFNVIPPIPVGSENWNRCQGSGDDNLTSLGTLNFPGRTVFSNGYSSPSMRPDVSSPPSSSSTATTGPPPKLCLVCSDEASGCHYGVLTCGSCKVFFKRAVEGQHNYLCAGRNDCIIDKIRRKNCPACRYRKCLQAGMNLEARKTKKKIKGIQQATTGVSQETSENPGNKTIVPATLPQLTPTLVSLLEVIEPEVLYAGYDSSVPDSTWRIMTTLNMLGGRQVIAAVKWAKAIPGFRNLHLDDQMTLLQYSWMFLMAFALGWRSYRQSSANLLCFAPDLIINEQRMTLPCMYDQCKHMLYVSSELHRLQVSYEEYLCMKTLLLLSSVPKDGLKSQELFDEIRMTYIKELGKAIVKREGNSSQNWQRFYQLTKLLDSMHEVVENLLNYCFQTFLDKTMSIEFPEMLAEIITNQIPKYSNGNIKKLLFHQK
How it was run: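 Compounds in DMSO, alongside positive controls, were added to GR-bla HeLa reporter cells and incubated 18 h at 37 C; GRE-driven beta-lactamase was detected by fluorescence after 2 h with FRET substrate at room temperature.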

[16] = target: Glucocorticoid receptor (Homo sapiens) (UniProt P04150); assay: qHTS assay to identify small molecule antagonists of the glucocorticoid receptor (GR) signaling pathway (AID 720692; active = well fitted inhibition curve with a large enough effect in the signal ratio in the repeat runs, not every such curve was filed as active; the % refers to the signal ratio; note: potency is the fitted concentration of half-maximal effect)
How it was run: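 In a 1536-well cell format, compounds were added 4 h after seeding GR-bla HeLa cells, together with dexamethasone at 5 nM final; reporter activity was measured by FRET-substrate fluorescence following 18 h at 37 C.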

[17] = qHTS assay to test for compound auto fluorescence at 460 nm (blue) in HEK293 cells (AID 720678)
How it was run: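 After cell attachment (4-5 hr, 37C), compounds were pinned onto HEK293 monolayers in 10% dialyzed FBS medium. The blue channel (405/460 nm) was read following overnight culture. Equivalency was calculated against triamterene.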

[18] = qHTS assay to test for compound auto fluorescence at 460 nm (blue) in HepG2 cells (AID 720687)
How it was run: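 HepG2 cells in MEM with 10% FBS, attached overnight at 37 C, were exposed to compound or DMSO for 1 hr at 37 C, 5% CO2. Blue fluorescence was read at 405/460 nm, with triamterene as reference fluorophore.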

[19] = qHTS assay for small molecule agonists of the p53 signaling pathway (AID 651631; calls by dose curve; note: nearly all actives have a fitted effect of over 15% in size; note: potency is the fitted concentration of half-maximal effect)
How it was run: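 Fluorescence intensity from cleaved LiveBLAzer B/G substrate (2 h, room temperature) served as the signal. Beforehand, HCT-116 reporter cells bearing p53 response elements were treated 16 h at 37 °C with DMSO-dissolved compounds.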

[20] = qHTS assay to test for compound auto fluorescence at 590 nm (red) in HEK293 cells (AID 720679)
How it was run: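 Plates of HEK293 cells (10% dialyzed FBS) are treated with 23 nL compound or DMSO vehicle after a 4-5 hr attachment period, incubated overnight at 37C, and read for red fluorescence at 540/590nm.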
% is set by controls: 0 for no effect and ±100 for the full control effect.

CO/N=C1\CN(c2nc3c(cc2F)c(=O)c(C(=O)O)cn3C2CC2)CC1CN (stereo not given)
inactive: Potency [1] | Potency [2] | Potency [3] | Potency [4] | Potency [5] | outcome [6] | outcome [7] | outcome [8] | Potency [9] | outcome [10] | outcome [11] | outcome [12] | Potency [13] | outcome [14] | Potency [15] | Potency [16]

O=C(N[C@@H](c1ccccc1)[C@@H]1CCCCN1)c1cccc(C(F)(F)F)c1Cl
inactive: Potency [1] | Potency [2] | Potency [3] | Potency [4] | outcome [6] | outcome [7] | Potency [17] | outcome [8] | Potency [9] | outcome [10] | outcome [11] | outcome [12] | Potency [13] | outcome [14] | Potency [18] | Potency [15]

C=CCCCCCCCCCCCCCCCC
inactive: activation [19] -3.57% [at 8.3 µM] | activation [1] 2.36% [at 8.08 µM] | activity change, negative = cytotoxicity [2] 16.1% [at 8.08 µM] | fluorescence, relative to Rose Bengal [6] 0.0868% [at 3.72 µM] | fluorescence, % of fluorescein control [7] -0.0078% [at 3.72 µM] | fluorescence, % of fluorescent control [20] 0.277% [at 3.72 µM] | fluorescence, % of fluorescent control [9] -0.189% [at 3.72 µM] | activity change [10] -0.098% [at 3.72 µM] | fluorescence, % of fluorescent control [11] -0.0981% [at 3.72 µM] | fluorescence, % of Rose Bengal [12] 0.0296% [at 3.72 µM] | fluorescence, % of fluorescent control [13] -0.0068% [at 3.72 µM] | fluorescence, % of fluorescein control [14] -0.0312% [at 3.72 µM] | fluorescence, % of fluorescent control [18] 0.0871% [at 3.72 µM]

O=C(O)C(Cc1cc(I)c(O)c(I)c1)c1ccccc1 (stereo not given)
inactive: Potency [1] | Potency [2] | Potency [3] | Potency [4] | Potency [5] | outcome [6] | outcome [7] | outcome [20] | outcome [8] | Potency [9] | outcome [10] | outcome [11] | outcome [12] | Potency [13] | outcome [14] | Potency [15] | Potency [16]

CC1=NN(c2ccc(C(=O)O)cc2)C(=O)C1
inactive: Potency [1] | Potency [2] | Potency [3] | Potency [4] | Potency [5] | outcome [6] | outcome [7] | Potency [17] | outcome [20] | outcome [8] | Potency [9] | outcome [10] | outcome [11] | outcome [12] | outcome [14] | Potency [18]

CCCCC(=O)O[C@]1(C(=O)CO)[C@@H](C)C[C@H]2[C@@H]3CCC4=CC(=O)C=C[C@]4(C)[C@@]3(F)[C@@H](O)C[C@@]21C
inactive: Potency [19] | Potency [1] | Potency [3] | outcome [6] | outcome [7] | Potency [17] | outcome [20] | Potency [9] | outcome [10] | outcome [11] | outcome [12] | Potency [13] | outcome [14] | Potency [18]
active: Potency [5] 19.3 µM | Potency [15] 1.9 nM

Cc1c(C(=O)NN2CCCCC2)nn(-c2ccc(Cl)cc2Cl)c1-c1ccc(Cl)cc1
active: Potency [2] 23.7 µM | Potency [5] 23.7 µM
inactive: Potency [1] | Potency [3] | Potency [4] | outcome [6] | outcome [7] | Potency [17] | outcome [20] | Potency [9] | outcome [10] | outcome [11] | outcome [12] | Potency [13] | outcome [14] | Potency [18] | Potency [15]

COC(=O)CC(=O)C(C)(C)C
inactive: Potency [1] | Potency [2] | Potency [3] | Potency [4] | Potency [5] | outcome [6] | outcome [7] | Potency [17] | outcome [20] | outcome [8] | Potency [9] | outcome [10] | outcome [11] | outcome [12] | outcome [14] | Potency [18] | Potency [15] | Potency [16]

CO[C@@]12[C@H](COC(N)=O)C3=C(C(=O)C(C)=C(N)C3=O)N1C[C@@H]1N[C@@H]12
active: Potency [19] 1.88 µM | Potency [2] 23.7 µM | Potency [16] 21.3 µM
inactive: Potency [4] | Potency [5] | outcome [6] | outcome [7] | Potency [17] | outcome [20] | outcome [8] | Potency [9] | outcome [10] | outcome [11] | outcome [12] | Potency [13] | outcome [14] | Potency [18] | Potency [15]

COCC(O)CO (stereo not given)
inactive: Potency [19] | Potency [1] | Potency [2] | outcome [7] | Potency [17] | outcome [20] | outcome [8] | Potency [9] | outcome [10] | outcome [11] | outcome [12] | Potency [13] | outcome [14] | Potency [18] | Potency [15] | Potency [16]

OC(CCCN1CCCCC1)(c1ccccc1)c1ccccc1
inactive: Potency [1] | Potency [2] | Potency [3] | Potency [4] | outcome [6] | outcome [7] | Potency [17] | outcome [20] | outcome [8] | Potency [9] | outcome [10] | outcome [11] | outcome [12] | Potency [13] | outcome [14] | Potency [18]

CCC(Cc1ccccc1)(C(=O)c1ccc(N2CCOCC2)cc1)N(C)C (stereo not given)
active: Potency [5] 30.6 µM
inactive: Potency [19] | Potency [1] | Potency [3] | outcome [6] | outcome [7] | Potency [17] | outcome [20] | outcome [8] | Potency [9] | outcome [10] | outcome [11] | outcome [12] | Potency [13] | outcome [14] | Potency [18]
